Shown are actives, neighbours in structure and some others; about 3.5% of the full set was active somewhere.
ERa coact pot – enhancers of ERα–SRC-1 coactivator binding, primary screen, biochemical, TR-FRET, ERα LBD, low estradiol. Estrogen receptor (Homo sapiens), P03372. TR-FRET ERalpha-LBD/SRC-Cy5 coactivator binding, 2 h; 100 = basal binding, no effect. coactivator binding (% of control), % at 25.6 µM. hit rate 1.3% among 86,000. AID 639, 2007; in the data active = activity above about 200%;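 note: binding measured in presence of low estradiol as agonist stimulus; 0% = peptide alone without receptor and 100% = receptor with peptide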
MMP13 inh – human MMP13 inhibitors, primary screen, biochemical, FRET peptide cleavage; Collagenase 3 (Homo sapiens), P45452; MMP-13 fTHP FRET cleavage, Mca fluorescence; inhibition, % at 4 µM; hit rate 0.07% among 65,000; AID 570, 2006;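 active = inhibition above the mean of compound-free control plate wells plus 3 SD, cut at about 14% in these data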;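 note: 0% = DMSO wells and 100% = wells with reference MMP-13 inhibitor after basal subtraction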
ERb SRC1 inh – inhibitors of ERβ-SRC1 coactivator interaction, primary screen, biochemical, TR-FRET, ERβ LBD, SRC-1 peptide; TR-FRET ER-beta LBD / SRC1-Cy5 peptide binding; receptor agonist-loaded with 1 µM estradiol; inhibition, % at 25.6 µM; hit rate 1.3% among 86,000; Estrogen receptor beta (Homo sapiens), Q92731;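 active = compounds whose percent inhibition of the receptor-coactivator binding signal exceeds about 50% in the single-dose screen, limit read from the data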;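 note: 0% = receptor plus peptide wells without compound and 100% = peptide-only wells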
Smad3 FoxH1 inh – Smad3/FoxH1 peptide binding inhibitors, primary screen, biochemical, TR-FRET; inhibition, % at 25 µM; hit rate 0.29% among 88,000; TR-FRET Smad3/Dy647-FoxH1 peptide binding, europium anti-His; Mothers against decapentaplegic homolog 3 (Homo sapiens), P84022;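 active = compounds that reduce the energy-transfer binding signal between the protein and its labelled peptide by more than half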;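 note: 0% = Smad3 plus labelled peptide maximal FRET and 100% = peptide-only background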
Target sequence (P84022 whole entry, looked up): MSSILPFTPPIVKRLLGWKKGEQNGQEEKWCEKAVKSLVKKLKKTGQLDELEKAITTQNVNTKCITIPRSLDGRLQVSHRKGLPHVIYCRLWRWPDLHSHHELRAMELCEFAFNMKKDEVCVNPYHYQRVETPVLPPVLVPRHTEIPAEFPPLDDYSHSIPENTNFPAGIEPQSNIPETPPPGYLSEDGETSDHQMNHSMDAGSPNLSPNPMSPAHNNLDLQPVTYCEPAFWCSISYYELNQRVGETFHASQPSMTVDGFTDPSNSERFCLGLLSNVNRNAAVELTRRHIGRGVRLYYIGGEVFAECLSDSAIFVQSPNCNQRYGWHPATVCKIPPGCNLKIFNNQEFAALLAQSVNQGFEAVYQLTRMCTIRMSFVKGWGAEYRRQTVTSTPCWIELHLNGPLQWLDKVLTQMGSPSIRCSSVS
MT1-MMP txn act – MT1-MMP promoter reporter activation – cell-based, luciferase luminescence, primary screen; hit rate 0.16% among 86,000; HT1080 MT1-MMP promoter luciferase reporter, overnight; active compounds read high; activation factor at 10 µM;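 active = activation factor of at least 2 for MT1-MMP transcription at 10 µM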
ERa coact inh – ERα–SRC-1 coactivator interaction inhibitors, primary screen, biochemical, TR-FRET, ERα LBD, estradiol-bound. Estrogen receptor (Homo sapiens), P03372. TR-FRET ER-alpha LBD / SRC-1 peptide. inhibition, % at 25.6 µM. hit rate 1.7% among 86,000; in the data active = inhibition above about 50%;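 note: 0% = receptor plus peptide control and 100% = peptide only without receptor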
Active calls of the source: *; x = not tested or not shown; [ ] = another dose, or the depositor's remark.

SMILES | ERa coact pot | MMP13 inh | ERb SRC1 inh | Smad3 FoxH1 inh | MT1-MMP txn act | ERa coact inh
O=C(Nc1c(Cl)cc(Cl)cc1C(=O)NCC1CCCO1)c1ccco1 (centres undefined) | x | -10 | x | x | 1 | x
CCSc1nnc(NC(=O)c2c(-c3ccccc3Cl)noc2C)s1 | 109 | 1 | 1 | 9 | 1.1 | -7
OCc1cn(-c2ccccc2)nc1-c1ccc2c(c1)OCCO2 | 98 | -16 | -1 | 7 | 2.1* | -3
COc1ccc(-c2cc(-c3ccccc3O)[nH]n2)cc1OC | 97 | -7 | 4 | -7 | 1.2 | 9
O=C1CCCC2=C1C(c1ccco1)Nc1ccc3ccccc3c12 (centres undefined) | 4 | -69 | 89*[fluorescence artefact?] | -3 | 1.5 | 89*[fluorescence artefact?]
COc1cc(C2C(C#N)=C(C)NC3=C2C(=O)CC(C)(C)C3)cc(OC)c1O (centres undefined) | 131 | 1 | -5 | 23 | 1.1 | -7
COc1nc(Nc2nc3ccccc3c(=O)[nH]2)nc2ccc(C)cc12 | 147 | 0 | 53*[fluorescence artefact?] | 40 | 0.7 | 74*[fluorescence artefact?]
OC(CN1CCN(c2ccccc2)CC1)Cn1c2ccccc2c2ccccc21 (centres undefined) | 270*[fluorescence artefact?] | x | 0 | 13 | 1.1 | -1
COc1ccc(-c2nnc(SCC(=O)/C(C#N)=C(\C)N)o2)cc1 | 63 | 3 | 75* | 3 | 1.4 | 56*
Cc1nn(-c2ccccc2)c(Cl)c1/C=N/Nc1ccc(S(=O)(=O)Nc2ccccc2C(=O)O)cc1[N+](=O)[O-] | 23 | x | 64* | 9 | 1.1 | 89*
COc1ccc(NC(=O)c2cc(-c3ccc(C)o3)nc3ccccc23)cc1OC | 77 | -5 | 68*[fluorescence artefact?] | -3 | 1.2 | 79*[fluorescence artefact?]
O=C(CCc1ccccc1)Nc1nnc(-c2ccc3c(c2)CCCC3)o1 | 111 | 2 | 8 | -5 | 1.2 | 4
COc1ccc(S(=O)(=O)N(C)CC(=O)NCc2ccco2)cc1 | 86 | x | 7 | 7 | 1.1 | 7
O=C(Nc1ccc2nc(-c3ccccc3)[nH]c2c1)c1ccco1 | 100 | x | -3 | 12 | 1.6 | -2
CN(C)c1ncc(C2=C(Cl)C(=O)C(N3CCCC3)=C(Cl)C2=O)s1 | 9 | x | 94*[fluorescence artefact?] | 26 | 1.1 | 97*[fluorescence artefact?]
FC(F)(F)Oc1ccc(Nc2nc3ccccc3o2)cc1 | 95 | -5 | -3 | -8 | 2.2* | -9
COc1ccccc1CNc1cc(CSc2ccc(Cl)cc2)nc(C)n1 | 92 | x | 10 | 12 | 1.1 | 4
COc1ccccc1/C=c1\sc2nc(-c3ccco3)nn2c1=O | 107 | 2 | 67*[fluorescence artefact?] | 7 | 1.2 | 74*
CCN(CC)S(=O)(=O)c1cccc(-c2nnc(SCCCC(=O)c3ccc(F)cc3)o2)c1 | 578*[fluorescence artefact?] | 0 | 27 | -5 | 1.1 | 1
CN(c1ccccc1C(=O)Nc1ccc2c(c1)OCCO2)S(C)(=O)=O | 121 | 5 | -25 | 11 | 1 | -23
COc1ccc(OC)c(NC(=O)Cn2c(-c3ccc(Cl)cc3)noc2=O)c1 | 103 | 6 | -3 | -14 | 1 | 4
Cc1nn(C)c(C)c1NC(=O)CSc1nc(-c2ccccc2Cl)nc2c1cnn2-c1ccccc1 | 162 | x | 49 | -19 | 1.2 | 74*[fluorescence artefact?]
COc1cc(-c2nn3c(-c4ccccc4)nnc3s2)cc(OC)c1OC | 107 | 1 | -3 | 6 | 1.1 | 5
N#CC(C(=O)Nc1ccc(Cl)cc1)=C1Nc2ccccc2N1 | 163 | 2 | 6 | 4 | 1 | 54*
COC(=O)CSc1nc2cc(C)ccc2cc1C#N | 105 | 7 | -7 | -11 | 2* | -10
SMILES | ERa coact pot | MMP13 inh | ERb SRC1 inh | Smad3 FoxH1 inh | MT1-MMP txn act | ERa coact inh
COc1ccccc1CNC(=O)c1c(O)c2cc(OC)c(OC)cc2[nH]c1=O | 81 | 6 | 28 | 17 | 1 | 57*[fluorescence artefact?]
O=C(NCCCN1CCN(c2ccccc2F)CC1)C1CCN(S(=O)(=O)N2CCOCC2)CC1 | 94 | 3 | 2 | 2 | 1.1 | -7
CN(C)CCN1C(=O)C(O)=C(C(=O)c2cc3ccccc3o2)C1c1cccc(Br)c1 (centres undefined) | 88 | x | 3 | 15 | 0.9 | -3
O=C(NCc1ccco1)c1ccc(S(=O)(=O)N2CCOCC2)cc1 | 37 | x | 56*[fluorescence artefact?] | -8 | 1.1 | 70*[fluorescence artefact?]
CCSc1nc2c(cnn2-c2ccc(C)cc2)c(=O)[nH]1 | 628* | -1 | 23 | 4 | 1 | -19
Cc1ccc(-c2csc3nnc(SCC(=O)N4CCN(Cc5ccccc5)CC4)n23)cc1 | 108 | -2 | -1 | 17 | 1.1 | 9
CSc1nnc2c(n1)OC(c1ccc(C(=O)O)cc1)N(C(C)=O)c1ccccc1-2 (centres undefined) | 111 | -8 | 1 | 19 | 1.1 | -1
Cn1c(SCC(=O)Nc2ccccc2)nnc1-c1ccc(NC(=O)CCc2ccccc2)cc1 | 99 | x | 76*[fluorescence artefact?] | -8 | 1.1 | -1
COc1ccc(-n2nc(C(=O)Nc3ccc4c(c3)OCO4)c3c4ccccc4n(C)c3c2=O)cc1 | 118 | 1 | -4 | 2 | 1.1 | -1
Cc1nn(-c2ccccc2)c2c1C(c1cccnc1)N1C=C(S(=O)(=O)N3CCCCC3)C=CC1=N2 (centres undefined) | 112 | 1 | -6 | -3 | 1.2 | -19
CCNC(=S)NNC(=O)c1csc(CC)c1 | 102 | x | -3 | -19 | 1.3 | -8
Cc1nn(-c2ccccc2)c(C)c1NC(=O)c1cccs1 | 93 | 0 | -10 | -1 | x | -3
Clc1cccc(-c2nn3c(-c4cccc(Cl)c4)nnc3s2)c1 | 296* | -4 | 32 | -4 | 1 | 20
Clc1ccccc1N1CCN(c2ncnc3nc[nH]c23)CC1 | 99 | 6 | 0 | -11 | 1.1 | 6
CCCc1cc(=O)oc2cc(OCC(=O)Nc3ccc4c(c3)OCCO4)ccc12 | 216*[fluorescence artefact?] | x | 40 | -15 | 1.1 | 45
Cc1ccc(Cn2c(=S)[nH]c3ccc(N4CCOCC4)cc3c2=O)o1 | 67 | -6 | 52*[fluorescence artefact?] | 13 | 1 | 26
Cc1ccccc1N(CC(=O)NCCc1ccccc1)C(=O)c1ccc(N2CCCC2)nc1 | 106 | -1 | -4 | -12 | 1.2 | -1
Cc1nn(C)cc1/C=C/C(=O)c1cccs1 | 111 | x | 5 | -12 | 2.5* | -5
COc1ccc(CSc2nnc(Cc3sc(-c4ccccc4)nc3-c3ccccc3)o2)cc1 | 438*[fluorescence artefact?] | x | -18 | 1 | 1 | -41
O=C(CCCn1c(=O)c2sccc2n(Cc2ccc(F)cc2)c1=O)NCc1ccco1 | 97 | -4 | -5 | -5 | 1.1 | -1
CCOCC(=O)Nc1cccc(C(=O)OCC)c1 | 116 | 0 | -4 | 4 | 1.1 | 60*
O=S1(=O)C=C(Sc2nc3cc(Cl)ccc3o2)c2ccccc21 | x | 4 | x | x | 1.2 | x
CCOCCn1c(CN2CCCCC2C)nc2c1c(=O)n(C)c(=O)n2C (centres undefined) | x | 3 | x | x | 1 | x

Screening results (PubChem BioAssay)
